Compound activity as filed in PubChem BioAssay.
Rows were chosen to be rich in hits. Some 3.6% of all compounds tested hit in one or more screens of this group.
Abeta yeast res – restores growth of yeast expressing A-beta42 peptide; yeast expressing A-beta42, growth rescue, OD600, 48 h; response scale: 0% DMSO, 100% iron-clioquinol control; Potency, µM (titrated, usually from 46.1 µM), hits mostly activators; 0.063% of 410,000 active; note: nearly all actives have a fitted effect of over 55% in size
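Yeast A-beta toxicity model in growth medium with pinned compounds, 48 h at 30 C; growth read as absorbance at 600 nm. Normalized to FeCl3/clioquinol equimolar mix (positive) and DMSO (negative).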
aSyn rescue – alpha-synuclein toxicity inhibition in yeast; 0.14% of 370,000 active; Yeast expressing alpha-synuclein, growth rescue, BacTiter-Glo, 24 h; Potency, µM (highest dose often 46.1 µM), most hits filed as activators; note: nearly all actives have a fitted effect of over 65% in size
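Readout is rescue of growth in alpha-synuclein-expressing yeast, so inhibitors of toxicity appear as activators. Growth after 24 hr at 30 deg C in galactose medium is quantified by luminescence.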
Mm-Cpn inhibitor – blocks the Methanococcus maripaludis chaperonin Mm-Cpn | purified Mm-Cpn ATPase, ADP Transcreener TR-FRET | Potency, µM (doses to about 76.9 µM), hits mostly inhibitors | 0.031% of 330,000 active | AID 504842; note: nearly all actives have a fitted effect of over 80% in size
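25 nM Mm-CPN + cpd, 10 min 37°C; + 10 uM ATP, 30 min 37°C; buffer 30 mM Tris pH 7.4, 100 mM KCl, 5 mM MgCl2, 1 mM DTT; Transcreener ADP HTRF detection 30 min RT.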
ClpP mod – qHTS Assay for Activators of ClpP. ATP-dependent Clp protease proteolytic subunit (Bacillus subtilis (strain 168)), P80244. purified B. subtilis ClpP, FRET peptide cleavage, 20 min. Potency, µM (doses to about 57.5 µM). 1.9% of 340,000 active. AID 651965, 2013; active = well fitted falling curve with a large enough effect; inconclusive = small, poorly fitted or top-dose-only effect; inactive = no such curve, though single readings can be large or run the other way; note: the source files actives as falling curves though it sought activators and does not explain the sign; nearly all actives have a fitted effect of over 65% in size
Target sequence (P80244 whole entry, looked up): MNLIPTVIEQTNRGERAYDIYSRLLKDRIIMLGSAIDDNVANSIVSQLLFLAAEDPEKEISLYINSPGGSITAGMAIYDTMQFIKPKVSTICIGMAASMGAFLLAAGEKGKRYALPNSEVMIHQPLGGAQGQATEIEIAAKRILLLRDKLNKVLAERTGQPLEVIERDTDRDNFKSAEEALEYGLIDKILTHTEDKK
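FRET quenching reversal measured ClpP activation: 10 microg/mL B. subtilis ClpP at pH 8 with the FRET-FV decapeptide, read at 430 nm after 320 nm excitation. The 20-min minus 0-min signal was scaled between DMSO/no-enzyme wells and ADEP (5.8 microM final).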
FUS suppressor – rescues growth of FUS-expressing yeast. S. cerevisiae FUS-expressing, growth rescue, OD600, 24 h. Potency, µM (doses to about 76.6 µM), most hits filed as activators. 0.24% of 390,000 active. AID 1347120; note: nearly all actives have a fitted effect of over 55% in size
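Yeast expressing FUS under galactose induction, OD 0.005 in 2% galactose medium; compounds in a dilution series, 24 h at 30C. Growth rescue by absorbance at 600 nm; CP55940 positive control, DMSO negative.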
TDP-43 yeast inh – inhibitors of TDP-43 toxicity in yeast; TDP-43 expressing yeast growth rescue, BacTiter-Glo, 24 h; Potency, µM (top dose mostly 46.1 µM), usual class: activators; 1.8% of 410,000 active; note: nearly all actives have a fitted effect of over 50% in size
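Growth rescue of TDP-43-toxic yeast measured as ATP luminescence (BacTiter-Glo). Cells grown to mid-log in raffinose, induced in galactose at OD600=0.02, exposed to compound 24 hr at 30 deg C.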
A number is an active result; . = inactive; ? = inconclusive; / = not tested or not shown; ! = not confirmed by another sample; [ ] = remark or other dose. Unless noted, calls come from the whole dose curve; as a rule, active = well fitted curve in the direction sought with a large enough effect; inconclusive = small, poorly fitted or top-dose-only effect, or another doubt; inactive = no such curve, though single readings can be large; an effect the other way counts as inactive or inconclusive.

SMILES	Abeta yeast res	aSyn rescue	Mm-Cpn inhibitor	ClpP mod	FUS suppressor	TDP-43 yeast inh
COc1ccc(C(=O)NNC(=S)NC(=O)c2ccc(OC)cc2)cc1	?	.	.	.	.	.
CC(=O)c1cc(-c2cnn(Cc3ccccc3)c2)c(=O)n2c1CCC2	/	/	/	/	.	/
COc1ccc(C2=CC(=O)C[C@H](c3ccc4c(c3)OCO4)C2)cc1	.	.	.	.	.	11µM
COC(=O)c1c(-c2ccc(OC)cc2)sc2cc(OC)c(OC)cc12	.	.	?	.	?	.
Cc1ccc(CC(=O)N(Cc2nc(-c3ccc(C)cc3)no2)C(C)C)cc1	.	/	/	.	.	25µM
Nc1nc(SCc2ccccc2)ns1	.	.	.	.	.	.
CCc1nc(Nc2cc(OC)ccc2OC)c2oc3ccccc3c2n1	.	.	.	/	.	.
O=[N+]([O-])c1ccc2c(c1)/C(=N\O)c1ccccc1-2	.	.	.	.	.	.
O=C(Nc1nnc(-c2ccc3c(c2)CCCC3)o1)c1ccccc1	?	?	.	.	.	5µM
COc1ccccc1NS(=O)(=O)c1ccc(-c2cnc(C3CC3)o2)cc1	.	.	.	.	.	.
COc1cc(N2C(=O)C=CC2=O)ccc1N1C(=O)C=CC1=O	.	.	/	.	/	20µM
Cc1cc(C)cc(NC(=O)NCCn2nnc3cc(S(=O)(=O)N(C)C)ccc32)c1	.	/	/	.	.	.
CNC(=O)C1CCC(Cn2c(=O)c3sccc3n(CC(=O)Nc3ccc(C)c(C)c3)c2=O)CC1 (stereo not drawn)	.	/	/	.	.	.
Cc1cccc(C)c1-n1c(C)cc(/C=N/NC(N)=S)c1C	?	.	.	.	?	11µM
O=S(=O)(c1cccc(F)c1)N1CCN(c2ncnc3scc(-c4ccc(F)cc4)c23)CC1	.	.	.	25.1µM	?	?
O=C(OC12CCCN(C1)/C(=C/c1ccncc1)C2)c1ccc(Cl)cc1 (stereo not drawn)	/	/	/	/	.	/
COc1ccc(/C=N/NC(=O)c2ccoc2C)cc1COc1ccc(Cl)cc1	?	.	/	.	?	14µM
CC(C)(C)C(=O)NC(=S)NNC(=O)C(c1ccccc1)c1ccccc1	?	17.8µM	.	.	.	?
COc1cc2c(cc1[N+](=O)[O-])-c1ccc([N+](=O)[O-])cc1C2=NO	.	.	/	.	.	10µM
CC(C)(C)c1ccc(/C=N/Nc2ccc(C(=O)O)cc2)cc1	.	.	.	.	.	15.8µM
CCO[C@H]1OC(C(=O)NCc2ccccc2)=C[C@@H](c2ccc(C(F)(F)F)cc2)[C@@H]1CCCO	.	?	/	.	?	.
CCCC1CCC2(CCCN2CCOC(=O)Nc2cccc(Cl)c2)CC1 (stereo not drawn)	/	/	/	/	.	/
C[C@@H](N)P(=O)(O)C[C@H](Cc1ccccc1)C(=O)O	/	/	/	/	.	/
COc1ccc2[nH]c(-c3ccc(C)cc3)cc(=O)c2c1	.	.	.	.	.	.
COC(=O)c1ccc(NC(=O)c2ccccc2OCC(=O)Nc2ccc(Br)cc2)cc1	/	.	/	.	/	/
SMILES	Abeta yeast res	aSyn rescue	Mm-Cpn inhibitor	ClpP mod	FUS suppressor	TDP-43 yeast inh
O=C(Cn1cnc2onc(-c3ccc(F)cc3)c2c1=O)Nc1cccc(C(F)(F)F)c1	.	.	/	.	.	.
CCNc1nc(Cl)nc(NC2CCCCC2)n1	.	.	.	.	.	12.6µM
COC(=O)C1=C(C)NC(C)=C(C(=O)OCC(C)C)C1c1ccccc1[N+](=O)[O-] (stereo not drawn)	.	.	/	.	.	35µM
COc1ccc(-c2nc3c4ccccc4n(CC(=O)N4CCN(c5ccc(F)cc5)CC4)c(=O)n3n2)cc1	.	/	/	.	.	.
Cc1cc(O)c(C(c2ccc(F)cc2)N2CCCCC2)c(=O)n1Cc1ccco1 (stereo not drawn)	.	/	/	.	?	.
Cc1cc(C)n(-c2nc(NCC(C)O)c3c4c(sc3n2)COC(C)(C)C4)n1 (stereo not drawn)	.	.	.	28µM	.	.
Cc1csc(NC(=O)C(C)Oc2ccc(Br)cc2)n1 (stereo not drawn)	.	.	.	.	.	35µM
COc1ccc(CN2CC[C@H]3C=CC[C@@H](C(=O)Nc4ccc(Cl)cc4Cl)[C@H]3C2=O)cc1OC	/	/	/	.	/	/
O=C(COC(=O)/C=C/c1ccc(C(F)(F)F)cc1)NC1CC1	.	.	.	.	.	6.3µM
O=C(O)c1cc([N+](=O)[O-])ccc1NCc1cccnc1	.	.	.	.	.	.
CCOC(=O)C(NC(C)=O)(Nc1ccc(F)cc1)C(F)(F)F (stereo not drawn)	.	.	.	20µM	.	.
CCC(Oc1ccccc1F)C(=O)N1CCC(c2nc3ccccc3s2)CC1 (stereo not drawn)	.	/	/	.	.	25µM
C/C(=C\C(=S)Nc1ccccc1)Nc1ccccc1	.	.	.	.	.	13µM
COc1ccc(OC(C)C(=O)N(C)Cc2nc(-c3ccccc3)no2)cc1 (stereo not drawn)	.	.	.	/	.	?
COc1ccccc1CNc1ccc([N+](=O)[O-])cc1C	.	.	.	/	.	?
Cc1cnc2ccccc2c1/C=C/c1ccc(N)cc1	/	.	/	.	/	/
CCn1c(COc2ccccc2)nnc1SCC(=O)Nc1cc(C)ccc1OC	.	.	.	.	.	.
Cc1cc(-c2ccccc2)nc2[n+]1CCN2C	.	.	.	28µM	.	.
COc1cccc(-c2cc(C(F)(F)F)nc(NCc3ccc(F)cc3)n2)c1	.	/	/	28µM	.	.
COc1ccccc1C(=O)Nc1nc(-c2ccc3c(c2)OCCO3)cs1	.	.	.	25µM	.	?
NC(=O)Nc1ccc(/C=C2\C=Cc3ccccc32)cc1	/	/	/	.	/	/
O=C(O)c1cc2cc(Oc3ccccc3)ccc2[nH]1	.	.	.	.	.	18µM
CCCSCCCNC(=O)Cn1c(=O)c2cccn2c2ccccc21	.	.	.	.	.	.
Cc1nn(Cc2ccc(F)cc2)c(C)c1NC(=O)c1cnn2c1NC(c1cccs1)CC2C(F)(F)F (stereo not drawn)	.	.	.	.	28µM	.
N#Cc1cccc2c1-c1ccccc1/C2=N/NC(N)=O	.	.	.	.	.	.
COc1ccc2c(c1OC)C(=O)N1N=C(c3ccc(Cl)cc3)CC21 (stereo not drawn)	.	.	.	.	.	35.5µM
Cc1ccccc1Nc1c(-c2ccc(N3CCOCC3)cc2)nc2ccc(Br)cn12	.	/	/	.	.	?
COc1cc(O)c(C(CC(=O)N2CCCC2)c2ccc3c(c2)OCO3)c(OC)c1 (stereo not drawn)	.	.	.	.	.	.
CN(C)c1ccc(CNC(=O)Cn2c(-c3cccs3)cc3cc(Cl)ccc32)cc1	.	/	/	25µM	.	.
COC(=O)c1c(-c2ccccc2OC)sc2ccccc12	.	.	35µM	.	.	?
